Laboratory results as given in the antibiotic and cytotoxicity screens of Wong et al. (2023).
Screen size: about 39,000 compounds; about 3,300 (8.5%) were called active. Only a selection was taken, and actives are over-represented in it overall.

tested on: HepG2; assay: cytotoxicity call (relative viability < 0.9); settings: 10 µM

SMILES | cytotoxicity call
C[C@H](CO)N1C[C@H](C)[C@H](CN(C)S(=O)(=O)c2ccc(C#N)cc2)Oc2ncc(C#Cc3ccc(F)cc3)cc2C1=O | inactive
Cc1noc(C)c1S(=O)(=O)Nc1ccc2c(c1)C(=O)N([C@@H](C)CO)C[C@H](C)[C@@H](CN(C)Cc1ccccc1)OCCCC[C@@H](C)O2 | inactive
N[C@@H](Cc1ccc2nonc2c1)C(=O)O | inactive
CC[C@H](C)[C@H]1O[C@]2(CC[C@@H]1C)C[C@@H]1C[C@@H](C/C=C(\C)[C@@H](O[C@H]3C[C@H](OC)[C@@H](O[C@H]4C[C@H](OC)[C@@H](O)[C@H](C)O4)[C@H](C)O3)[C@@H](C)/C=C/C=C3\CO[C@@H]4[C@H](O)C(C)=C[C@@H](C(=O)O1)[C@]34O)O2 | active
COc1ccccc1C(=O)Nc1ccc2c(c1)C(=O)N(C)[C@@H]1CC[C@@H](CC(=O)NCc3ccc(Cl)c(Cl)c3)O[C@H]1CO2 | inactive
C[C@@H]1CN([C@H](C)CO)C(=O)c2cc(NC(=O)c3ccccc3)ccc2O[C@@H](C)CCCCO[C@H]1CN(C)S(=O)(=O)c1ccc(Cl)cc1 | active
CNC(=O)C[C@H]1CC[C@@H]2[C@H](COC[C@H](O)CN2C(=O)Nc2ccc3c(c2)OCO3)O1 | inactive
C[C@@H]1CN([C@H](C)CO)C(=O)c2cccc(NS(=O)(=O)c3ccccc3)c2O[C@H]1CN(C)Cc1ccc(-c2ccccc2)cc1 | inactive
O=C(C[C@H]1C[C@@H]2c3cc(NC(=O)c4ccc5c(c4)OCO5)ccc3O[C@@H]2[C@H](CO)O1)NCC(F)(F)F | inactive
C#CC1(OC(C)=O)CCC2C3CCC4=CC(=O)CCC4C3CCC21C (stereo unspecified) | inactive
C[C@@H]1CN([C@H](C)CO)C(=O)c2cc(NC(=O)NC3CCCCC3)ccc2O[C@@H](C)CCCCO[C@@H]1CN(C)Cc1ccccc1 | inactive
C[C@@H]1CN([C@H](C)CO)C(=O)c2cccc(NC(=O)Nc3ccc(F)cc3)c2O[C@H]1CN(C)Cc1ccc(C(F)(F)F)cc1 | inactive
C[C@H]1CN([C@@H](C)CO)S(=O)(=O)c2ccc(C#CC3CC3)cc2O[C@@H]1CN(C)Cc1cccc(F)c1 | inactive
C[C@@H]1CN([C@@H](C)CO)C(=O)c2cc(C#CC3(O)CCCC3)cnc2O[C@H]1CN(C)C(=O)Nc1ccc2c(c1)OCO2 | inactive
C[C@H]1CN([C@@H](C)CO)C(=O)Cc2cc(NC(=O)Nc3ccc(C(F)(F)F)cc3)ccc2O[C@@H]1CN(C)Cc1ccc(C(=O)Nc2ccccc2N)cc1 | inactive
COc1ccc2c3c([nH]c2c1)[C@H](CO)N(C[C@]13CN(Cc2ccccc2F)C1)S(=O)(=O)c1cn(cn1)C | inactive
C[C@@H]1CCCCO[C@@H](CN(C)C(=O)NC2CCCCC2)[C@@H](C)CN([C@H](C)CO)C(=O)c2cc(NC(=O)Nc3ccc(C(F)(F)F)cc3)ccc2O1 | active
COc1ccc(NC(=O)Nc2ccc3c(c2)C(=O)N([C@H](C)CO)C[C@H](C)[C@H](CN(C)C(=O)CCC(F)(F)F)OCCCC[C@H](C)O3)cc1 | inactive

SMILES | cytotoxicity call
CN(C)CC(=O)N[C@@H]1CC[C@H](CCNC(=O)C2CCC2)O[C@H]1CO | inactive
COc1ccc(C#Cc2ccc3c(c2)O[C@@H](CN(C)C(=O)c2ccccn2)[C@H](C)CN([C@H](C)CO)S3(=O)=O)cc1 | inactive
CCc1nc2ccc(C(=O)NCc3ccccc3OC)cn2c1N(CC)Cc1cccc(Br)c1 | inactive
COc1ccc(S(=O)(=O)Nc2ccc3c(c2)C(=O)N([C@H](C)CO)C[C@@H](C)[C@@H](CN(C)Cc2ccc(-c4ccccc4)cc2)O3)cc1 | active
O=C(C[C@@H]1C[C@@H]2c3cc(NS(=O)(=O)c4ccc(F)cc4)ccc3O[C@@H]2[C@@H](CO)O1)NCCN1CCCCC1 | inactive
C[C@H](CO)N1C[C@H](C)[C@H](CN(C)C(=O)C2CCC2)Oc2cc(C#Cc3ccncc3)ccc2S1(=O)=O | active
CC1CCC2(C(=O)O)CCC3(C)C(=CCC4C5(C)CCC(O)C(C)(C)C5CCC43C)C2C1C (stereo unspecified) | active
CC1C2CCC3C4CC=C5CC(N(C)C)CCC5(C)C4CCC32CN1C (stereo unspecified) | active
Nc1ncnc2[nH]cnc12 | inactive
C[C@@H]1CN([C@H](C)CO)C(=O)CCCn2cc(nn2)CO[C@@H]1CN(C)C(=O)Nc1ccc2c(c1)OCCO2 | inactive
O=C(OC[C@H]1O[C@@H](OC(=O)c2cc(O)c(O)c(O)c2)[C@H](O)[C@@H](OC(=O)c2cc(O)c(O)c(O)c2)[C@@H]1O)c1cc(O)c(O)c(O)c1 | active
Cc1sccc1-c1csc(N)n1 | inactive
O=C1O[C@@H](c2ccccc2)[C@@H](c2ccccc2)N2[C@@H](c3ccccc3OCCO)[C@]3(C(=O)Nc4ccc(C#CC5(O)CCCCCC5)cc43)[C@@H](C(=O)N3CCCCCCC3)[C@H]12 | inactive
C[C@H](CO)N1C[C@H](C)[C@H](CN(C)C(=O)Nc2ccc(C(F)(F)F)cc2)Oc2ccc(NC(=O)Nc3ccc(C(F)(F)F)cc3)cc2CC1=O | active
C=CCC[C@H](Cc1ccc(F)cc1)C(=O)OC[C@@H](Cc1c[nH]c2ccccc12)NC(=O)[C@@H](CC=C)CC(=O)N[C@@H](CO)Cc1ccccc1 | inactive
C[C@H](CO)N1C[C@H](C)[C@@H](CN(C)Cc2ccc(C(=O)Nc3ccccc3N)cc2)Oc2ccc(NC(=O)CCC(F)(F)F)cc2CC1=O | inactive
O=C(O)CN(CCN(CC(=O)O)CC(=O)O)CCN(CC(=O)O)CC(=O)O | inactive
C[C@H](CO)N1C[C@H](C)[C@H](CN(C)Cc2ccccc2)OCCCC[C@H](C)Oc2ccc(NC(=O)Nc3ccccc3)cc2C1=O | inactive
